# Records with an inconclusive call do not appear. Values without a mark were called inactive. The source made the active and inactive calls. Unless noted, calls come from the whole dose curve; as a rule, active = well fitted inhibition curve with a large enough effect; inconclusive = small, poorly fitted or top-dose-only effect; inactive = no such curve, though single readings can be large or run the other way.
# Tested on: not listed separately
# Test: NS1 protein of Zika virus - qHTS assay to identify small molecule inhibitors in human HEK 293 cells (AID 1347053);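 note: plate controls were infected untreated cells for no effect and uninfected cells for full effect; nearly all actives have a fitted effect of over 55% in size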
# Settings: HEK293 ZIKV MR766 infection, NS1 TR-FRET, 24 h; series mostly up to 46.1 µM; activity change, negative = inhibition: at the top concentration
# In short: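 HEK 293; 20 h pre-culture, 37 C/5% CO2; cpd 1 h pre-infection; ZIKV MR766, MOI = 0.5, 24 h, 37 C; TR-FRET NS1 readout (two anti-NS1 Abs); norm. to no-virus vs infected.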
SMILES,"activity change, negative = inhibition",Potency
COc1cc(OC)c(/C=C2/C(=O)Nc3ccccc32)c(OC)c1,4.52%,
Nc1nc2ccc([N+](=O)[O-])cc2s1,-5.8% [at 92.8 µM],
Nc1nc2ccc(Cl)cc2n2c(-c3ccccc3)nnc12,-1.84%,
O=C(CCc1ccncc1)NNC(=O)N1Cc2ccccc2Oc2ccc(Cl)cc21,2.14%,
O=C(O)/C=C\C(=O)O,8.37%,
O=C(Nc1ccncc1)c1cc([N+](=O)[O-])ccc1Cl,-15.2%,
COc1ccc(Br)cc1S(=O)(=O)NC(=O)/C=C/c1ccccc1Cc1ccc2ccccc2c1,-11.9%,
CCOC(=O)C1=C(C)NC(C)=C(C(=O)OCC)C1c1c(F)c(F)c(F)c(F)c1F,2.77%,
O=C(CCN1CCN(CCO)CC1)N1c2ccccc2Sc2ccc(C(F)(F)F)cc21,-0.0907%,
Cc1[nH]cnc1CN1CCc2c(c3ccccc3n2C)C1=O,0.116%,
C#C[C@]1(O)CC[C@H]2[C@@H]3CCC4=Cc5oncc5CC4(C)[C@H]3CCC21C (stereo partly drawn),17.2%,
CCC(CO)Nc1nc(NCc2ccccc2)c2ncn(C(C)C)c2n1 (stereo not drawn),12.2%,
Cc1ccc2c(n1)Oc1ccc(C(C)C(=O)OCC(=O)N(C)C)cc1C2 (stereo not drawn),,inactive
O=C(O)Cc1ccc2c(c1)C(=O)c1ccccc1CO2,-3.07%,
CNC(=O)c1c(I)c(NC(=O)CCCCC(=O)Nc2c(I)c(C(=O)O)c(I)c(C(=O)NC)c2I)c(I)c(C(=O)O)c1I,-0.24%,
CCNC(=O)[C@H]1O[C@@H](n2cnc3c(N)nc(NCCc4ccc(CCC(=O)O)cc4)nc32)[C@H](O)C1O (stereo partly drawn),-27.3%,
O=C1CN(/N=C/c2ccc([N+](=O)[O-])o2)C(=O)N1,13.2%,
Nc1nc(OCC2CCCCC2)c2[nH]cnc2n1,0.844%,
CN1CCN(c2cc3c(nn2)Oc2ccccc2N3C)CC1,-2.67% [at 20.1 µM],
COc1ccc(-c2cc(=S)ss2)cc1,7.96%,

# Target: Tyrosine-protein phosphatase non-receptor type substrate 1 (Homo sapiens) + Leukocyte surface antigen CD47 (Homo sapiens) (UniProt P78324+Q08722)
# Sequence (P78324 whole entry, looked up): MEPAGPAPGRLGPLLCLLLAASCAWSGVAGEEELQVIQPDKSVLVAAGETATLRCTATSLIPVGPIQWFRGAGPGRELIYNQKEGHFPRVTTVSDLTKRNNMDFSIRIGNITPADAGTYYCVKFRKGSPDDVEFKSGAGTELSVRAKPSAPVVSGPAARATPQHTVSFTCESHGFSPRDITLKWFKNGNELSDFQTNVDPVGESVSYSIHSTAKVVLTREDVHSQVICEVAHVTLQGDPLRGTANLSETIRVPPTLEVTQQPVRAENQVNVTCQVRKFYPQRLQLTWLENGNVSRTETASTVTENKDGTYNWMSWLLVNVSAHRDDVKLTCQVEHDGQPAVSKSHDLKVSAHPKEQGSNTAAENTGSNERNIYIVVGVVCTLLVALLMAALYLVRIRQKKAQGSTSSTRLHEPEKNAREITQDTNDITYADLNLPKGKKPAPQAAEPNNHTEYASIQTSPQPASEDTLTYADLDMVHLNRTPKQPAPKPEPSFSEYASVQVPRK
# Sequence (Q08722 whole entry, looked up): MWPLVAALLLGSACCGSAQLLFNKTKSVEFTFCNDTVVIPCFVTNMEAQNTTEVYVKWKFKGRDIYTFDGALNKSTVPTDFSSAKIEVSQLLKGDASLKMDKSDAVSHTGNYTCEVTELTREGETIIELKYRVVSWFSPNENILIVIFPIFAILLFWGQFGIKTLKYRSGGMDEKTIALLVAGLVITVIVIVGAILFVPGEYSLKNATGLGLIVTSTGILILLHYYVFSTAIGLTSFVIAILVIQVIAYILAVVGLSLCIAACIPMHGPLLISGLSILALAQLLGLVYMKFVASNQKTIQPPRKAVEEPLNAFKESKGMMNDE
# Test: CD47-SIRPalpha protein protein interaction - LANCE assay qHTS validation (AID 1347057; active = well fitted curve in the direction sought with a large enough effect in the signal ratio, with a control signal flat, not every such curve was filed as active; the % refers to the signal ratio; note: 0% is about no effect)
# Settings: Recombinant CD47-His / biotin-SIRPalpha, TR-FRET ratio; series mostly up to 38.3 µM; activity change, negative = inhibition: at the top concentration
# In short: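 First, His-tagged CD47 and Eu-labelled anti-His antibody met the compound for 30 min; next, site-specifically biotinylated SIRPalpha was added for 30 min; finally streptavidin-APC was added before reading the TR-FRET ratio.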
row,SMILES,"activity change, negative = inhibition [%]"
1,CC12C(=O)OC(=O)C1(C)C1CCC2O1 (stereo not drawn),-0.0879
2,Nc1nc2ccc(Cl)cc2n2c(-c3ccccc3)nnc12,2.25
3,O=C(CCc1ccncc1)NNC(=O)N1Cc2ccccc2Oc2ccc(Cl)cc21,2.74
4,O=C(Nc1ccncc1)c1cc([N+](=O)[O-])ccc1Cl,-0.0879
5,COc1ccc(Br)cc1S(=O)(=O)NC(=O)/C=C/c1ccccc1Cc1ccc2ccccc2c1,0.876
6,CCOC(=O)C1=C(C)NC(C)=C(C(=O)OCC)C1c1c(F)c(F)c(F)c(F)c1F,1.35
7,CCNC(=O)[C@H]1O[C@@H](n2cnc3c(N)nc(NCCc4ccc(CCC(=O)O)cc4)nc32)[C@H](O)C1O (stereo partly drawn),-1.14
8,Nc1nc(OCC2CCCCC2)c2[nH]cnc2n1,-2.27
